# Only a selection was taken, and the strongest signals are over-represented in it overall.
# B1: PX14367A-bth-493-35-493 (Bacteroides thetaiotaomicron) (protein)
# chain: VSSDQVAVAGNAERLFNGAWYNLFEYGTTYANIGYRALQCQDDMMASDVVSRPKYGFNSSYQFNDVAIPSDGRTSFAWYLIYKTIDNCNTAISIKGDSEELRQAQGQALALRAFCYLHLVQHYQFTYLKDKDAPCVPIYTEPTTSGTKPKGKSTVAQVYQQIFDDLNLAQDYLTNYVRKGDGQKFKPNTDVVNGLMARAYLLTGQWGEAAKAAEAARKGYSLMTTTAEYEGFNNISNKEWIWGSPQTLSQSDASYNFYYLDATYVGAYSSFMADPHLMDTFVKGDIRLPLFQWMREGYLGYKKFHMRSDDTADLVLMRSAEMYLIEAEAKVRDGVALDQAVAPLNTLRTARGVGNYDVTGKTKEQVIDEILMERRRELWGEGFGITDVLRNQKAVERMALSEDMQKTEVDCWQEGGSFAKRNPLGHWFLNFPDGKAFSANSSYYLYAIPEKEINANPNL
# How the values were obtained:
# Experiment in all cases: glycan array binding signal (z-score within array); higher = stronger binding
# Settings in all cases: glycan notation: IUPAC condensed, linker removed
# [1] = target: Fuc(a1-2)Gal6S(b1-4)Glc6S
# How it was run: (§1)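 Arrays were curated from the Consortium for Functional Glycomics database, 3228 in total, and kept only where the protein sequence was available. Binding is expressed as a within-array Z-score. This score was averaged across arrays of the same protein sequence at different concentrations or buffers and across linkers, and negative values can be read as non-binding.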
# [2] = target: Fuc(a1-2)[Gal(a1-3)]Gal(b1-3)GlcNAc(b1-3)GalNAc
# How it was run: as §1
# [3] = target: Fuc(a1-2)[Gal(a1-4)]Gal(b1-4)GlcNAc
# How it was run: as §1
# [4] = target: Fuc(a1-2)[GalNAc(a1-3)]Gal(b1-3)GalNAc(b1-3)Gal(a1-4)Gal(b1-4)Glc
# How it was run: as §1
# [5] = target: Fuc(a1-2)[GalNAc(a1-3)]Gal(b1-3)GlcNAc(b1-2)Man(a1-3)[Fuc(a1-2)[GalNAc(a1-3)]Gal(b1-3)GlcNAc(b1-2)Man(a1-6)]Man(b1-4)GlcNAc(b1-4)GlcNAc
# How it was run: as §1
# [6] = target: Fuc(a1-2)[GalNAc(a1-3)]Gal(b1-4)[Fuc(a1-3)]GlcNAc
# How it was run: as §1
# [7] = target: Fuc(a1-3)[Gal(b1-4)]GlcNAc(b1-2)Man(a1-3)[Fuc(a1-3)[Gal(b1-4)]GlcNAc(b1-2)Man(a1-6)]Man(b1-4)GlcNAc(b1-4)[Fuc(a1-6)]GlcNAc
# How it was run: as §1
# [8] = target: Fuc(a1-3)[Gal(b1-4)]GlcNAc(b1-3)Gal(b1-4)[Fuc(a1-3)]GlcNAc
# How it was run: as §1
# Gal(a1-2)Gal = target: Gal(a1-2)Gal
# How it was run: as §1
# [9] = target: Gal(a1-3)Gal(b1-4)GlcNAc(b1-2)Man(a1-3)[Gal(a1-3)Gal(b1-4)GlcNAc(b1-2)Man(a1-6)]Man(b1-4)GlcNAc(b1-4)GlcNAc
# How it was run: as §1
# [10] = target: Gal(b1-3)GlcNAc(b1-2)Man(a1-3)[GlcNAc(b1-4)][Gal(b1-3)GlcNAc(b1-2)Man(a1-6)]Man(b1-4)GlcNAc(b1-4)GlcNAc
# How it was run: as §1
# [11] = target: Gal(b1-3)GlcNAc(b1-3)Gal(b1-3)GlcNAc
# How it was run: as §1
# [12] = target: Gal(b1-3)[Fuc(a1-4)]GlcNAc
# How it was run: as §1
# [13] = target: Gal(b1-3)[Fuc(a1-4)]GlcNAc(b1-3)Gal(b1-3)[Fuc(a1-4)]GlcNAc
# How it was run: as §1
# [14] = target: Gal(b1-3)[GlcNAc(b1-6)]GalNAc
# How it was run: as §1
# [15] = target: Gal(b1-4)GlcNAc(b1-2)Man(a1-3)[Gal(b1-4)GlcNAc(b1-2)Man(a1-6)]Man(b1-4)GlcNAc(b1-4)GlcNAc
# How it was run: as §1
# [16] = target: Gal(b1-4)GlcNAc(b1-2)Man(a1-3)[Gal(b1-4)GlcNAc(b1-2)Man(a1-6)][GlcNAc(b1-4)]Man(b1-4)GlcNAc(b1-4)[Fuc(a1-6)]GlcNAc
# How it was run: as §1
# [17] = target: Gal(b1-4)GlcNAc(b1-2)Man(a1-3)[Man(a1-6)]Man(b1-4)GlcNAc(b1-4)GlcNAc
# How it was run: as §1
# [18] = target: Gal(b1-4)GlcNAc(b1-2)Man(a1-6)[GlcNAc(b1-2)Man(a1-3)]Man(b1-4)GlcNAc(b1-4)GlcNAc
# How it was run: as §1
# [19] = target: Gal(b1-4)GlcNAc(b1-2)[Gal(b1-4)GlcNAc(b1-4)]Man(a1-3)[Gal(b1-4)GlcNAc(b1-2)[Gal(b1-4)GlcNAc(b1-6)]Man(a1-6)]Man(b1-4)GlcNAc(b1-4)GlcNAc
# How it was run: as §1
# [20] = target: Gal(b1-4)GlcNAc(b1-2)[Gal(b1-4)GlcNAc(b1-6)]Man(a1-6)[Gal(b1-4)GlcNAc(b1-2)Man(a1-3)]Man(b1-4)GlcNAc(b1-4)[Fuc(a1-6)]GlcNAc
# How it was run: as §1
# [21] = target: Gal(b1-4)GlcNAc(b1-3)Gal(b1-4)GlcNAc
# How it was run: as §1
# [22] = target: Gal(b1-4)GlcNAc(b1-3)Gal(b1-4)GlcNAc(b1-2)Man(a1-3)[Gal(b1-4)GlcNAc(b1-3)Gal(b1-4)GlcNAc(b1-2)Man(a1-6)]Man(b1-4)GlcNAc(b1-4)GlcNAc
# How it was run: as §1
# [23] = target: Gal(b1-4)GlcNAc(b1-3)Gal(b1-4)GlcNAc(b1-2)Man(a1-3)[Gal(b1-4)GlcNAc(b1-3)Gal(b1-4)GlcNAc(b1-2)Man(a1-6)]Man(b1-4)GlcNAc(b1-4)[Fuc(a1-6)]GlcNAc
# How it was run: as §1
# [24] = target: Gal(b1-4)GlcNAc(b1-3)Gal(b1-4)GlcNAc(b1-3)Gal(b1-4)GlcNAc(b1-2)Man(a1-3)[Gal(b1-4)GlcNAc(b1-3)Gal(b1-4)GlcNAc(b1-3)Gal(b1-4)GlcNAc(b1-2)Man(a1-6)]Man(b1-4)GlcNAc(b1-4)GlcNAc
# How it was run: as §1
# [25] = target: Gal(b1-4)GlcNAc(b1-3)Gal(b1-4)GlcNAc(b1-3)Gal(b1-4)GlcNAc(b1-2)Man(a1-3)[Gal(b1-4)GlcNAc(b1-3)Gal(b1-4)GlcNAc(b1-3)Gal(b1-4)GlcNAc(b1-2)Man(a1-6)]Man(b1-4)GlcNAc(b1-4)[Fuc(a1-6)]GlcNAc
# How it was run: as §1
# [26] = target: Gal(b1-4)GlcNAc(b1-3)Gal(b1-4)GlcNAc(b1-3)Gal(b1-4)GlcNAc(b1-3)Gal(b1-4)GlcNAc(b1-2)Man(a1-3)[Gal(b1-4)GlcNAc(b1-3)Gal(b1-4)GlcNAc(b1-3)Gal(b1-4)GlcNAc(b1-3)Gal(b1-4)GlcNAc(b1-2)Man(a1-6)]Man(b1-4)GlcNAc(b1-4)GlcNAc
# How it was run: as §1
# [27] = target: Gal(b1-4)GlcNAc(b1-3)Gal(b1-4)GlcNAc(b1-3)Gal(b1-4)GlcNAc(b1-3)Gal(b1-4)GlcNAc(b1-2)Man(a1-3)[Gal(b1-4)GlcNAc(b1-3)Gal(b1-4)GlcNAc(b1-3)Gal(b1-4)GlcNAc(b1-3)Gal(b1-4)GlcNAc(b1-2)Man(a1-6)]Man(b1-4)GlcNAc(b1-4)[Fuc(a1-6)]GlcNAc
# How it was run: as §1
# [28] = target: Gal(b1-4)GlcNAc(b1-3)Gal(b1-4)GlcNAc(b1-3)Gal(b1-4)GlcNAc(b1-3)Gal(b1-4)GlcNAc(b1-3)Gal(b1-4)GlcNAc(b1-2)Man(a1-3)[Gal(b1-4)GlcNAc(b1-3)Gal(b1-4)GlcNAc(b1-3)Gal(b1-4)GlcNAc(b1-3)Gal(b1-4)GlcNAc(b1-3)Gal(b1-4)GlcNAc(b1-2)Man(a1-6)]Man(b1-4)GlcNAc(b1-4)[Fuc(a1-6)]GlcNAc
# How it was run: as §1
# Gal(b1-6)Gal = target: Gal(b1-6)Gal
# How it was run: as §1
binder,measurement,setting,value
B1,glycan array binding signal (z-score),[1],-0.358
same,glycan array binding signal (z-score),[2],-0.51
same,glycan array binding signal (z-score),[3],-0.256
same,glycan array binding signal (z-score),[4],-0.668
same,glycan array binding signal (z-score),[5],0.408
same,glycan array binding signal (z-score),[6],-0.482
same,glycan array binding signal (z-score),[7],-0.25
same,glycan array binding signal (z-score),[8],-0.421
same,glycan array binding signal (z-score),Gal(a1-2)Gal,-0.084
same,glycan array binding signal (z-score),[9],3.93
same,glycan array binding signal (z-score),[10],1.39
same,glycan array binding signal (z-score),[11],-0.152
same,glycan array binding signal (z-score),[12],-0.11
same,glycan array binding signal (z-score),[13],-0.392
same,glycan array binding signal (z-score),[14],-0.406
same,glycan array binding signal (z-score),[15],1.44
same,glycan array binding signal (z-score),[16],-0.354
same,glycan array binding signal (z-score),[17],3.6
same,glycan array binding signal (z-score),[18],-0.174
same,glycan array binding signal (z-score),[19],-0.334
same,glycan array binding signal (z-score),[20],-0.167
same,glycan array binding signal (z-score),[21],-0.81
same,glycan array binding signal (z-score),[22],3.94
same,glycan array binding signal (z-score),[23],7.69
same,glycan array binding signal (z-score),[24],2.81
same,glycan array binding signal (z-score),[25],2.6
same,glycan array binding signal (z-score),[26],1.4
same,glycan array binding signal (z-score),[27],2.51
same,glycan array binding signal (z-score),[28],6.87
same,glycan array binding signal (z-score),Gal(b1-6)Gal,-0.332
